Measured values as given in PubChem BioAssay (NCI).
This is part of a sample that, as a whole, favours compounds with a hit. Of some 79,000 tested, about 15% had one in any assay. Unmarked numbers belong to inactive results. Calls of active or inactive are those of the source. Cut-off read from the data, not from the text of the source: active = growth inhibition above about 70%; inactive = the rest.

Test: NCI Yeast Anticancer Drug Screen. Data for the bub3 strain (AID 167)
Details: S. cerevisiae bub3 mutant strain, at 50.0 µM, stronger effect = higher value
Method in brief: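 Whole-cell yeast assay. The mutant strain was incubated with compounds, and growth inhibition was determined by comparison with vehicle-treated cells.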

Row | Structure (SMILES) | growth inhibition
1 | NC(=O)NC(=O)N/N=C/c1ccc([N+](=O)[O-])o1 | 27.2%
2 | O=[N+]([O-])/C=C\c1csc2ccccc12 | 99.3% (active)
3 | O=[N+]([O-])c1ccc2c(c1)CCc1ccccc1-2 | 20.4%
4 | CC1=C(C)CC2C(=O)C(C(O)CC(C)C)=CC(=O)C2C1 (stereo not given) | 98.2% (active)
5 | CCC(=O)OC1CCC(C2CCCCC2)CC1 (stereo not given) | 61.1%
6 | Cc1cc(C2C(O)C(c3cc(C)on3)C2(C)O)no1 (stereo not given) | 8.1%
7 | CC(C)C(Sc1nc(-c2ccccc2)c(-c2ccccc2)[nH]1)C(=O)NN (stereo not given) | 89% (active)
8 | C/C(=N\NC(=O)N/N=C(\C)c1ccccn1)c1ccccn1 | 35.5%
9 | COC(=O)CCCCCCCCCCC(=O)O | 38.6%
10 | CCCCCCCCCCCCNC(=O)C[n+]1cccc(C(N)=O)c1 | 50.8%
11 | Nc1ccccc1N=Cc1ccccc1O | 5.85%
12 | N#Cc1c(-c2ccc(Cl)cc2)c2c(n(C3OC(CO)C(O)C(O)C3O)c1=S)CCCC2 (stereo not given) | 1%
13 | CC(C)(C)CC(C)(C)N[P+](NC(C)(C)CC(C)(C)C)(NC(C)(C)CC(C)(C)C)NC(C)(C)CC(C)(C)C | 90.5% (active)
14 | CC(=O)OC1C(OC(C)=O)C2C(C)CC3OC(=O)C(C)C3CC2(C)C1OC(C)=O (stereo not given) | 67%
15 | NNC(=O)c1ccc(N)cc1O | -3.65%
16 | Nc1ccc2c(c1)C(=O)c1ccccc1-2 | -6.55%
17 | Cc1cn(C(C#N)=C(C#N)C#N)c2ccccc12 | 18.2%
18 | FC(F)(F)COP1(OCC(F)(F)F)=NP(OCC(F)(F)F)(OCC(F)(F)F)=NP(c2ccccc2)(c2ccccc2)=N1 | -3.05%
19 | O=c1oc(-c2ccccc2Br)ns1 | 97.5% (active)
20 | CC(=O)N1C(C(=O)NNc2ccccc2)CSC1c1ccccc1 (stereo not given) | 35.2%

Row | Structure (SMILES) | growth inhibition
21 | O=[N+]([O-])/C=C/c1cc2c(ccc3ccccc32)[nH]1 | 90.7% (active)
22 | CN(C)CCCC1(c2ccccc2)SC(C)(C)c2ccc(Cl)cc21 (stereo not given) | 19.3%
23 | O=c1[nH]c2ccccc2c2oc3ccccc3c12 | 46.5%
24 | O=C(c1ccccc1)c1cn(/N=C\c2ccccc2)c(=O)nc1-c1ccccc1 | 89% (active)
25 | Cc1ccc(S(=O)(=O)OCCc2ccc(Cl)cc2)cc1 | 71.2% (active)
26 | COC(=O)CC1(O)c2cc(OC)c3cccc(OC)c3c2CCC1(C)C(=O)OC (stereo not given) | 88.5% (active)
27 | CC(C)CC(NC(=O)SCc1ccccc1)C(=O)O (stereo not given) | -5.95%
28 | COc1ccc(/C=C/c2ccnc3ccccc23)cc1 | 86.5% (active)
29 | N#CC1=C(N)OC(/C=C/c2ccccc2)=C(C#N)C1c1ccccc1 (stereo not given) | 75% (active)
30 | COc1ccc(C(=O)C(CN2CCOCC2)CN2CCOCC2)cc1 | 95.7% (active)
31 | N/N=C(/N)SCCCCCCCCCCS/C(N)=N/N | 15.2%
32 | OC(CBr)C[n+]1cccc2cc(Cl)ccc21 (stereo not given) | 2.8%
33 | O=C(O)C1C(C(=O)Nc2ccc3c(c2)Cc2ccccc2-3)C2(Cl)C(Cl)=C(Cl)C1(Cl)C2(Cl)Cl (stereo not given) | 98.3% (active)
34 | CSc1nc(COC(=O)NC(C)C)c(COC(=O)NC(C)C)n1-c1ccccc1 | -12.7%
35 | CC(C)C[NH-].CC(C)C[NH-].[Cl][Pt+2]([Cl])([Cl])[Cl] | 89.5% (active)
36 | c1ccc(N=c2sc3ccccc3sc2=Nc2ccccc2)cc1 | 31.7%
37 | [Cl-].[La+3].[O-]/N=C(\c1ccccc1)c1ccccn1.[O-]/N=C(\c1ccccc1)c1ccccn1.[O-]/N=C(\c1ccccc1)c1ccccn1 | 67.3%
38 | Clc1ccc(SSN2CCCCC2)cc1 | 77.7% (active)
39 | CCC(O)C(O)(c1ccccc1)c1nc2ccccc2s1 (stereo not given) | -2.65%
40 | ONC(=Nc1cccc2ccccc12)C(=Nc1cccc2ccccc12)NO | 47.5%

Test: NCI Yeast Anticancer Drug Screen. Data for the mlh1 rad18 strain (AID 175)
Details: S. cerevisiae mlh1 rad18 strain growth inhibition; at 5.0 µM (retest, dose inferred, filed as 0.5); stronger effect = higher value
Method in brief: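 A repair-deficient yeast strain is exposed to test compound, and growth is scored relative to vehicle-treated controls.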

Row | Structure (SMILES) | growth inhibition
41 | NC(=O)NC(=O)N/N=C/c1ccc([N+](=O)[O-])o1 | 4%
42 | O=[N+]([O-])/C=C\c1csc2ccccc12 | 92% (active)
43 | O=[N+]([O-])c1ccc2c(c1)CCc1ccccc1-2 | 16%
44 | CC1=C(C)CC2C(=O)C(C(O)CC(C)C)=CC(=O)C2C1 (stereo not given) | -9%
45 | CCC(=O)OC1CCC(C2CCCCC2)CC1 (stereo not given) | 4%
46 | Cc1cc(C2C(O)C(c3cc(C)on3)C2(C)O)no1 (stereo not given) | 16%
47 | CC(C)C(Sc1nc(-c2ccccc2)c(-c2ccccc2)[nH]1)C(=O)NN (stereo not given) | -11%
48 | C/C(=N\NC(=O)N/N=C(\C)c1ccccn1)c1ccccn1 | 14%
49 | COC(=O)CCCCCCCCCCC(=O)O | -2%
50 | CCCCCCCCCCCCNC(=O)C[n+]1cccc(C(N)=O)c1 | -1%
51 | Nc1ccccc1N=Cc1ccccc1O | 3%
52 | N#Cc1c(-c2ccc(Cl)cc2)c2c(n(C3OC(CO)C(O)C(O)C3O)c1=S)CCCC2 (stereo not given) | -2%
53 | CC(C)(C)CC(C)(C)N[P+](NC(C)(C)CC(C)(C)C)(NC(C)(C)CC(C)(C)C)NC(C)(C)CC(C)(C)C | 94% (active)
54 | CC(=O)OC1C(OC(C)=O)C2C(C)CC3OC(=O)C(C)C3CC2(C)C1OC(C)=O (stereo not given) | -18%
55 | NNC(=O)c1ccc(N)cc1O | 0%
56 | Nc1ccc2c(c1)C(=O)c1ccccc1-2 | 2%
57 | Cc1cn(C(C#N)=C(C#N)C#N)c2ccccc12 | 1%
58 | FC(F)(F)COP1(OCC(F)(F)F)=NP(OCC(F)(F)F)(OCC(F)(F)F)=NP(c2ccccc2)(c2ccccc2)=N1 | 11%
59 | O=c1oc(-c2ccccc2Br)ns1 | 6%
60 | CC(=O)N1C(C(=O)NNc2ccccc2)CSC1c1ccccc1 (stereo not given) | 83% (active)

Row | Structure (SMILES) | growth inhibition
61 | O=[N+]([O-])/C=C/c1cc2c(ccc3ccccc32)[nH]1 | 87% (active)
62 | CN(C)CCCC1(c2ccccc2)SC(C)(C)c2ccc(Cl)cc21 (stereo not given) | 11%
63 | O=c1[nH]c2ccccc2c2oc3ccccc3c12 | -18%
64 | O=C(c1ccccc1)c1cn(/N=C\c2ccccc2)c(=O)nc1-c1ccccc1 | -1%
65 | Cc1ccc(S(=O)(=O)OCCc2ccc(Cl)cc2)cc1 | -14%
66 | COC(=O)CC1(O)c2cc(OC)c3cccc(OC)c3c2CCC1(C)C(=O)OC (stereo not given) | 92% (active)
67 | CC(C)CC(NC(=O)SCc1ccccc1)C(=O)O (stereo not given) | 3%
68 | COc1ccc(/C=C/c2ccnc3ccccc23)cc1 | 29%
69 | N#CC1=C(N)OC(/C=C/c2ccccc2)=C(C#N)C1c1ccccc1 (stereo not given) | 19%
70 | COc1ccc(C(=O)C(CN2CCOCC2)CN2CCOCC2)cc1 | 18%
71 | N/N=C(/N)SCCCCCCCCCCS/C(N)=N/N | -8%
72 | OC(CBr)C[n+]1cccc2cc(Cl)ccc21 (stereo not given) | 2%
73 | O=C(O)C1C(C(=O)Nc2ccc3c(c2)Cc2ccccc2-3)C2(Cl)C(Cl)=C(Cl)C1(Cl)C2(Cl)Cl (stereo not given) | 46%
74 | CSc1nc(COC(=O)NC(C)C)c(COC(=O)NC(C)C)n1-c1ccccc1 | -1%
75 | CC(C)C[NH-].CC(C)C[NH-].[Cl][Pt+2]([Cl])([Cl])[Cl] | 66%
76 | c1ccc(N=c2sc3ccccc3sc2=Nc2ccccc2)cc1 | 93% (active)
77 | [Cl-].[La+3].[O-]/N=C(\c1ccccc1)c1ccccn1.[O-]/N=C(\c1ccccc1)c1ccccn1.[O-]/N=C(\c1ccccc1)c1ccccn1 | 43%
78 | Clc1ccc(SSN2CCCCC2)cc1 | 3%
79 | CCC(O)C(O)(c1ccccc1)c1nc2ccccc2s1 (stereo not given) | 0%
80 | ONC(=Nc1cccc2ccccc12)C(=Nc1cccc2ccccc12)NO | -9%
